# Test results taken from ChEMBL document CHEMBL4513216, “Probing the Open Global Health Chemical Diversity Library for Multistage-Active Starting Points for Next-Generation Antimalarials” (ACS Infect Dis, 2020).
# The campaign covered roughly 69,000 compounds. About 8,600 (12%) showed an effect of 50% or more. What follows is part of a selection rich in strong results, with near analogues and random picks from the rest.
# Tested on: Plasmodium berghei
# Test: Screen against P. berghei liver stage (PbLuc), transformed with Luciferase, at 10uM
# Assay type: functional, HepG2
# Conditions: tested at 10 uM
row,Structure (SMILES),INHIBITION
1,COc1ccc(C[C@H]2CN(c3nnc(C)s3)CC[C@@H]2OC)cc1,-3.83%
2,CCN1CC(C(=O)N2CCc3cc(C(N)=O)n(C)c3C2)CCC1=O (stereo not given),54.5%
3,O=C(NCC1(O)CCSCC1)c1ccoc1,-2.04%
4,CC1Oc2ccc(S(=O)(=O)NCCCn3ccnc3)cc2NC1=O (stereo not given),56.5%
5,Cc1nc2c(c(=O)n1C)CCN(Cc1cc3cc[nH]c3cn1)CC2,19.8%
6,Cc1nn(C)c2c(NCc3cccnc3)nc(C3CC3)nc12,35.1%
7,CC(C)NC(=O)c1ccc2c(c1)nc1n2CCN(Cc2ccco2)C1,-11.4%
8,Cc1nn(C)c2c(=O)n(C)c(NCC3CCCO3)nc12 (stereo not given),49.1%
9,COc1ccc(CNC(C)Cn2cccn2)cc1OC (stereo not given),27.8%
10,Cc1ccccc1CC(=O)NS(=O)(=O)c1cccc2cnccc12,40.6%
11,Cc1cc(Cc2ccc(F)cc2)cc(C2CCCNC2)n1 (stereo not given),32.3%
12,CN1CCCCCC1C(=O)N1CCCN(c2ccccc2)CC1 (stereo not given),45.6%
13,COc1cccc(OCC2CCCN(Cc3ccncc3)C2)c1 (stereo not given),1.74%
14,Cc1ccc(CN2CCC3(C2)C(=O)N(CC2CC2)c2ccccc23)s1 (stereo not given),55%
15,CC(C)C1CC(=O)Nc2c1cnn2Cc1ccco1 (stereo not given),7.85%
16,Cc1cc(NCCN)nc(-c2ccccc2O)n1,17.7%
17,CC1(C)CC(N(Cc2ccccc2)Cc2ncc[nH]2)CC(C)(C)N1,10.26%
18,CCCc1cc(C(=O)NCCN2CCCS2(=O)=O)[nH]n1,-40.96%
19,COc1cccc(S(=O)(=O)N2C[C@H](OC)[C@]3(CCCO3)C2)c1,28.5%
20,Cc1nc(CN)cc(N2CCC(O)(c3ccc(Cl)cc3)CC2)n1,3.82%
21,Cc1cnnn1Cc1nnn2c1CN(Cc1ccccn1)CCC2,42.6%
22,CCCc1noc(C2CCN(C(=O)CCn3nc(C)cc3C)CC2)n1,36.6%
23,CCOc1cc(C)nc(N2CCN(C(=O)c3cscn3)CC2)n1,15.3%
24,NC(=O)c1cnn2c1NCC(CNC1(c3ccccc3)CCC1)C2 (stereo not given),33.7%

row,Structure (SMILES),INHIBITION
1,CC(C)c1cc(=O)[nH]c(C(C)(C)N)n1,-39.2%
2,CS(=O)(=O)NC1CC2(CCN(CC3CC3)CC2)Oc2ccccc21 (stereo not given),19.4%
3,Cc1ccc(NC2CCN(C(=O)Cc3ccc(C)s3)CC2)nn1,27.8%
4,CCCc1noc(CN2CCC(N(C)Cc3nnc(C4CC4)o3)C2)n1 (stereo not given),-16%
5,O=C(NC1CC1)c1ccccc1NCc1cn2cccnc2n1,-17%
6,CC(=O)N1CCN(C(=O)NC(C)Cn2ccnc2)CC1 (stereo not given),24.2%
7,Cc1nc(C2CCCN2CCCc2nc3ccccc3o2)no1 (stereo not given),21.6%
8,CN(Cc1cccc(-n2cccn2)c1)C(=O)c1ccnc(N)c1,21.2%
9,CS(=O)(=O)Cc1nc(CN2CCOc3ccccc3C2)cs1,7.31%
10,CN1CCC(C(=O)N2CCC(c3ccc4c(N)n[nH]c4n3)CC2)CC1,34.75%
11,Cc1cc(CC(C)Nc2ncc(C)c(N(C)C)n2)[nH]n1 (stereo not given),63.7%
12,CCc1[nH]c2c(CNC(=O)C3CNC(=O)C3)cc(C)cc2c1C (stereo not given),25.8%
13,O=C(NCC1CCCO1)c1nc2c(s1)CCCN2c1ncccn1 (stereo not given),-4.32%
14,Cc1ccc(C(=O)N2CCC3(CC2)CC(c2cnn(C)c2)CO3)cn1 (stereo not given),39.2%
15,CC(C)(C)C(=O)N1CC[C@@H]2[C@H](CC1)N(S(C)(=O)=O)CCS2(=O)=O,37.1%
16,CCO[C@H]1C[C@@H](O)C12CCN(C(=O)CC(F)(F)F)CC2,90.2%
17,CCc1noc(CN2CCN(c3nccs3)CC2)n1,19.5%
18,Clc1ccccc1C1(c2ccnc(C3CCCC3)n2)CCNCC1,94.4%
19,Cc1nn(C)cc1C1=NS(=O)(=O)N(C)C(C(=O)Nc2ccc(Br)cc2)=C1,82.4%
20,CC(C1CC1)N(C)Cc1nnc(-c2ccco2)o1 (stereo not given),21.5%
21,CCOCCOCc1cccc(CNc2cncc(-n3cccn3)n2)c1,24.2%
22,O=C(NCc1cccnc1)[C@@H]1C[C@H]2[C@H](CCN2c2ncc(F)cn2)O1,21.8%
23,CN(C)C(=O)COC[C@]12COC[C@H]1CN(CC1CCC1)C2,-11.1%
24,CN(Cc1ccc(C#N)cc1)Cn1nccc1-c1cccnc1,50.5%

row,Structure (SMILES),INHIBITION
1,COCCNC(=O)c1ccc(NCc2c(C)noc2C)cc1Cl,2.03%
2,c1ccc(Cn2ccnc2CNCC2CCCN2c2cccnn2)cc1 (stereo not given),4.71%
3,CCNc1nc2cn(-c3cccc(OC)c3)c(=O)c-2c[nH]1,-76.4%
4,Cn1cnc2c1C(C(=O)N1CCOCC1)N(C(=O)c1ccccc1)CC2 (stereo not given),-31.6%
5,Cc1ccc(-c2cc(C(=O)NC(C)C(=O)N3CCCCC3)on2)cc1 (stereo not given),-40.3%
6,OCCOc1ccc(NCc2cccc3cn[nH]c23)cn1,-1.45%
7,Cn1cccc1C(=O)N1CCC2(CC1)CN(c1ccccc1)C(=O)CO2,33.4%
8,CC(Cn1cccn1)C(=O)N1CCC(Nc2cccnn2)CC1 (stereo not given),53.7%
9,O=c1[nH]c(-c2cccnc2)nc2c1CCN(S(=O)(=O)N1CCCC1)C2,23.6%
10,CCc1cc(N[C@@H](CO)C(N)=O)n2nc(C)c(C)c2n1,54.4%
11,CCc1cc(=O)[nH]c(-n2nc(C3CC3)cc2NC(=O)C2CC2)n1,91%
12,COCC(=O)NCC1CCC(c2nnc(-c3cccnc3)o2)CC1 (stereo not given),-8.58%
13,CNC(=O)c1ccccc1-c1ccc(S(C)(=O)=O)cc1,-19.1%
14,CN1CC=C(c2noc(CCC(=O)N3CCc4ccccc43)n2)CC1,32.5%
15,CCC(NC(=O)C1CCN(C(C)C)CC1)c1cn2cccnc2n1 (stereo not given),57.5%
16,COc1cccc([C@H]2CN(C(=O)c3ccccc3)[C@@H]3CCCN[C@H]23)c1,55.6%
17,CC(C)CN1CCN(C(=O)c2[nH]nnc2Nc2ccccc2F)CC1,64%
18,Cc1nccn1-c1ccc(N2CCC(N[C@H](C)C(C)C)CC2)cc1,43%
19,Cc1nc(CN2CCO[C@@H]3CN(C(=O)CC4CC4)C[C@@H]3C2)cs1,9.63%
20,Cc1ccc(NC(=O)c2ccc(=O)n(CC(=O)Nc3nccs3)n2)cc1,42.7%
21,c1ccc(Oc2nccnc2C2CCN(C3CCOCC3)CC2)cc1,-38.3%
22,O=C1OCCN1C1CCN(Cc2cc3n(n2)CCCNC3)CC1,-78.3%
